# From PubChem BioAssay AID504720 (Sanford-Burnham Center for Chemical Genomics, 2011)
# Screen size: about 350,000 compounds; about 1,100 (0.31%) were called active. Cut-off read from the data, not from the text of the source: active = activation above about 50%; inactive = the rest. The full list was thinned out, with actives kept by preference.
# Target: Endoribonuclease toxin MazF (Escherichia coli (strain K12)) (UniProt P0AE70)
# Assay: activators of E. coli MazEF toxin-antitoxin RNase, primary screen, biochemical, fluorescence, uHTS (AID 504720)
# Conditions: FAM/BHQ RNA-DNA oligo cleavage fluorescence, 5 h, at 20 µM, active compounds read high
# Endoribonuclease toxin MazF (Escherichia coli (strain K12)), sequence (P0AE70 whole entry, looked up): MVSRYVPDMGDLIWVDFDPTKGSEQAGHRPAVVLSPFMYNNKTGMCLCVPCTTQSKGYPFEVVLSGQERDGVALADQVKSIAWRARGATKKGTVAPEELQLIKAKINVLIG
row,SMILES,activation
1,CC(C(=O)NC1CCS(=O)(=O)C1)N1C(=O)/C(=C/c2ccc(Cl)cc2)SC1=S (stereo not drawn),0.406% (inactive)
2,CCC(C(=O)NC1CCCCC1)N(C(=O)c1snc(C(N)=O)c1N)c1ccc(OC)cc1OC (stereo not drawn),8.72% (inactive)
3,CCC(C)(C)NC(=O)C(c1ccccn1)N(C(=O)c1csnn1)c1ccccc1 (stereo not drawn),5.61% (inactive)
4,COc1cc(C(c2c(O)c3ccccc3oc2=O)c2c(C)n(C)n(-c3ccccc3)c2=O)ccc1O (stereo not drawn),0.237% (inactive)
5,COc1ccc(C(=O)Nc2ccc(C3(C#N)CCCC3)cc2)cc1OC,-19.2% (inactive)
6,c1ccc(-c2cn3c(n2)CCc2ccc4cccnc4c2-3)cc1,4.41% (inactive)
7,O=C(NCCSc1ncc(-c2ccccc2)[nH]1)c1ccco1,3.87% (inactive)
8,CC(C(=O)Nc1ccc(O)c(C(=O)O)c1)N1C(=O)/C(=C/c2cccs2)SC1=S (stereo not drawn),3.14% (inactive)
9,COc1ccc(N=Nc2c(-c3ccc(OC)cc3)[nH]oc2=O)cc1,61.5% (active)
10,C/C(=N\NC(=O)COc1c(C)cccc1C)c1cccs1,-0.53% (inactive)
11,C/C(=N\OC(=O)c1ccccc1)c1c(C)nc2cc(C)ccn12,4.56% (inactive)
12,COc1ccc(CCNC(=O)CSc2nc(C)nc3c2oc2ccccc23)cc1OC,6.58% (inactive)
13,Cc1ccsc1CNn1cnnc1SCc1ccccc1F,54.5% (active)
14,CCN(CC)CCOc1ccc2c(c1)C(=NNC(=O)c1ccccn1)c1cc(OCCN(CC)CC)ccc1-2,-0.85% (inactive)
15,O=C(NCc1cccc(Cl)c1)C1=CC=CN2CCS(=O)(=O)N=C12,-3.56% (inactive)
16,Cc1cc(NC(=O)CSc2nc(C(C)C)nc3sc4c(c23)CCC(C)C4)no1 (stereo not drawn),2.72% (inactive)
17,COC(=O)Cc1csc(/N=C/c2c(O)n(-c3cccc(C(F)(F)F)c3)c(=O)c3ccccc23)n1,-24.2% (inactive)
18,CCCCN=C1C([N+](=O)[O-])=CC=C2C1=NC1(CCCCC1)N2O,8.1% (inactive)
19,CN(C)c1ccc(/C=C2\NC(=S)N(Cc3ccccc3)C2=O)cc1,56.4% (active)

row,SMILES,activation
1,COc1ccc(NC(=O)c2cc([N+](=O)[O-])ccc2NC(=O)CNC2CCCCC2C)c(OC)c1 (stereo not drawn),5.61% (inactive)
2,O=C(Nc1ncc2c(n1)-c1ccccc1OC2)c1ccc(Cl)cc1,3.08% (inactive)
3,O=C(Cc1ccccc1)Nc1ccc(NC(=O)c2cccnc2)cc1,-0.44% (inactive)
4,CCCCN(CC(=O)Nc1cccc(S(=O)(=O)N2CCCC2)c1)Cc1nc2ccccc2c(=O)[nH]1,-2.27% (inactive)
5,COc1ccc(S(=O)(=O)N2CCOC23CCN(S(=O)(=O)c2ccc([N+](=O)[O-])cc2)CC3)cc1,5.08% (inactive)
6,CC(C)N=C1CCCC1C(=S)SSC(=S)C1CCCC1=NC(C)C (stereo not drawn),1.19% (inactive)
7,CCN1/C(=C/c2ccc3ccc(C)cc3[n+]2CC)Sc2ccccc21,72.6% (active)
8,COc1ccc(CCNC(=O)c2nnc(CS(=O)(=O)c3ccccc3)o2)cc1OC,6.35% (inactive)
9,CCOCCCNC(=O)C(NC(=O)c1ccccc1O)c1ccccc1 (stereo not drawn),-12.8% (inactive)
10,O=C(NCCCO)/C(=C\C=C\c1ccccc1)NC(=O)c1ccccc1Cl,-2.84% (inactive)
11,COc1ccc(C)cc1N(C)C(=O)c1coc(=O)c2ccccc12,4.28% (inactive)
12,O=C(c1ccc(Cl)nc1)N1CCN(S(=O)(=O)c2ccc3c(c2)OCCO3)CC1,2.83% (inactive)
13,CN(C)c1ccc(Nc2c3c4c(cccc4n(C)c2=O)C(=O)c2ccccc2-3)cc1,178% (active)
14,CC(CCc1ccccc1)NCC(O)c1cccc([N+](=O)[O-])c1 (stereo not drawn),11.5% (inactive)
15,O=C(NCCCNC(=O)NC1CCCCC1)NC1CCCCC1,6.46% (inactive)
16,CN1OC[C@@H]2CN[C@H](c3ccc(-c4ccccc4)cc3)C[C@@H]21,8.87% (inactive)
17,COc1ccc(N=C2C=CC(=O)O2)cc1,6.95% (inactive)
18,CCOC(=O)N1CCN(C(=O)c2ccc3nc4cc(Cl)ccc4c(=O)n3c2)CC1,-2.93% (inactive)
19,COCCCNC(=O)c1c(F)c(F)c(F)c(F)c1F,5.56% (inactive)
